Results on 63 compounds are retold here after PubChem BioAssay AID651604 (The Scripps Research Institute Molecular Screening Center, 2012).

Molecules are shown by their SMILES. Hit rate of the full screen: of about 1,500 compounds, about 1,400 (93%) were called active. So high a share suggests a set chosen from earlier hits. These entries were drawn from the full list. Unmarked numbers belong to inactive results. Rule as the data show it: active = inhibition above about 9.5%; inactive = the rest.

This assay is described as follows: PGV04 antibody small-molecule binding – biochemical, TR-FRET, distinct HIV envelope site, counter-screen for PG9 antibody binder project (AID 651604). The following applies: TR-FRET PGV04 antibody-gp120 binding, at 6.7 µM, stronger effect = higher value. (In general: Time-resolved FRET reads energy transfer from a long-lived donor to a nearby acceptor.)
In the case of `O=C(Oc1ccccc1)Oc1ccc2c(c1)oc(=O)c1ccccc12`, the inhibition (as a rule, how much of the control response was suppressed) is 46.4% (active). The result for `Cc1nc2cc(NC(=O)CSc3nc4c(C)cccc4cc3C#N)ccc2s1` reads 59.1% (active); that for `COCCCNc1nc2c(-c3cccc(C)c3)nnn2c2ccc(Cl)cc12`, 30.7% (active). The result for `O=C1COc2ccc(C(=O)COC(=O)c3ccccc3Cl)cc2N1` reads 32.6% (active); that for `COCCNC(=O)c1cc2c(Br)ccc(Br)c2nc1N`, 20.9% (active).

As to `CCOc1cc2ccccc2cc1C(=O)Nc1ccccn1`, the inhibition was 16.9% (active). `COc1ccc(CCNC(=O)CSc2nc(-c3ccc(OC)c(OC)c3)ccc2C#N)cc1`: the inhibition is 38.1% (active). The result for `Cc1c(-c2ccccc2)nc(N)c(C#N)c1-c1cccs1` reads 27.9% (active); that for `N#C/C=C1\Sc2ccccc2C(=O)N1CC(=O)N1CCN(S(=O)(=O)c2ccccc2)CC1`, 36.9% (active). With `Fc1cc(F)c2nc(Nc3nc4c(F)cccc4s3)sc2c1`, the inhibition was 15.5% (active). As for `N#Cc1ccccc1Sc1ccccc1C(=O)OCC(=O)NC1CCCCC1`, the inhibition was 45.7% (active). In the case of `COc1ccc(-c2csc(NC(=O)c3ccc(N4C(=O)CCC4=O)cc3)n2)cc1OC`, the inhibition was 20.8% (active). For `CC(=O)c1cc(C#N)c(SCC(=O)Nc2nccs2)nc1C`, the inhibition was 51.4% (active). The result for `COc1ccc(Cl)cc1NC(=O)Cn1nc(-c2ccc(C)cc2)n(C)c1=S` reads 26.6% (active); that for `CCn1c(SCC(=O)Nc2cccc(F)c2)nnc1-c1cc2cc(Br)ccc2o1`, 58.4% (active). `CCCc1nc(SCC(=O)Nc2ccc(S(=O)(=O)N(C)C)cc2)c2ccccc2n1`: the inhibition is 41% (active).

`O=C(C1=C(O)C(=O)N(Cc2ccccc2)C1c1ccco1)c1ccco1` (stereo not drawn): the inhibition was 39.4% (active). The result for `CCc1ccc(NC(=O)CSc2nnc(-c3cnccn3)n2Cc2ccco2)cc1` reads 29.1% (active); that for `O=C(N=C1SC2CS(=O)(=O)CC2N1Cc1ccccc1)c1ccccc1` (stereo not drawn), 46.9% (active); that for `COC(=O)C1=C(C)N(Cc2ccccc2C(F)(F)F)C(=NCc2ccc(OC)cc2)NC1c1cccc(C(F)(F)F)c1` (stereo not drawn), 6.34%. As for `N#Cc1c(-c2cccs2)nc(SCC(=O)c2ccc(Br)cc2)[nH]c1=O`, the inhibition was 38.1% (active).

As for `COc1cccc(-n2c(SCC(=O)c3c[nH]c4ccccc34)nc3ccccc3c2=O)c1`, the inhibition is 32.9% (active).

In the case of `Cn1c(=S)sc2ccc3ccccc3c21`, the inhibition was 15.2% (active).

On to `COc1cccc(-c2ccc(C#N)c(SCC(=O)NCCc3ccc(Cl)cc3)n2)c1`, for which the inhibition is 13% (active).

As for `COC(=O)c1ccc(NC(=S)Nc2cccc(C)n2)cc1`, the inhibition is 16.1% (active).

Take `Cc1ccc(-n2ncc3c(=O)n(-c4ccc(C)c(C)c4)c(-c4ccco4)nc32)cc1`: the inhibition is 11.9% (active).

As to `S=c1[nH]c2ccccc2c2ccccc12`, the inhibition is 11.6% (active). In the case of `CC(C)OCCCNC(=O)c1cc(Sc2ccc(F)cc2)nc2ccccc12`, the inhibition was 28.9% (active). On to `CCOc1ccc(C(=O)COC(=O)c2ccc(-n3cnnn3)cc2)cc1`, for which the inhibition was 34% (active). The result for `CC(=O)c1sc(NC(=O)CCCOc2ccccc2C)nc1C` reads 29.6% (active).

Turning to `O=C(COC(=O)c1ccc2c(c1)OCCO2)NCc1ccccc1Cl`, the inhibition was 33.7% (active).

For the compound `Cc1ccc(-n2c(SCC(=O)NCCC3=CCCCC3)nc3n[nH]c(C)c3c2=N)cc1Cl`, the inhibition was 27.8% (active).

On to `N#Cc1ccccc1NC(=O)c1cccc(COc2ccc(Cl)cc2Cl)c1`, for which the inhibition was 24.8% (active). The result for `Cc1cccc(Nc2nc3c(S(=O)(=O)c4ccccc4)nnn3c3ccccc23)c1C` reads 34.2% (active); that for `CCOc1ccc2cc(C#N)c(SCC(=O)OC)nc2c1`, 65.8% (active); that for `C=CCn1c(=NC(=O)c2ccc(S(=O)(=O)N3CCCC3)cc2)sc2cc(NC(C)=O)ccc21`, 43% (active).

In the case of `COc1ccc(-n2nnnc2-c2nc3ccccc3s2)cc1`, the inhibition is 59.6% (active). The result for `CCn1nnc2cc(C(=O)Nc3ccc(C(=O)OC(C)C)cc3)ccc21` reads 37% (active). `CCOc1cccc(NC(=O)Cn2nc(-c3ccc4c(c3)OCCO4)ccc2=O)c1`: the inhibition was 25.3% (active). On to `C=CCOc1cccc(C2C(C(=O)c3ccc(C)o3)=C(O)C(=O)N2CCCn2ccnc2)c1` (stereo not drawn), for which the inhibition is 22.6% (active). For the compound `Cc1nc2nc(SCC(=O)c3ccccc3)[nH]c2cc1Br`, the inhibition was 46.9% (active). Turning to `O=C(Nc1nnc(-c2ccccc2F)s1)c1ccccc1F`, the inhibition was 36.9% (active). On to `Cc1cc(Br)ccc1NC(=O)c1sc2ncn(CC(=O)N3CCN(c4ccccn4)CC3)c(=O)c2c1C`, for which the inhibition was 15.6% (active). The result for `CC(=O)c1sc2nc(SCC(=O)N3CCCCC3)[nH]c(=O)c2c1C` reads 32.7% (active); that for `COc1ccc(-c2c(C)nn3c(N4CCC(C(=O)N5CCCCC5)CC4)cc(C)nc23)cc1OC`, 12.2% (active); that for `CCOC(=O)c1c(C)[nH]c(C(=O)OCC(=O)c2ccc(OC)cc2OC)c1C`, 54.4% (active).

As for `O=C(O)CCC(=O)Nc1nc2ccc([N+](=O)[O-])cc2s1`, the inhibition was 5.74%. Regarding `Cc1nc(-c2ccccc2)sc1-c1nc(-c2ccccc2)ncc1S(=O)(=O)c1ccccc1`, the inhibition is 11.5% (active). The result for `N#Cc1c(N)nc2c3c(sc(=N)c2c1N)NC(=O)CC3c1ccccc1Cl` (stereo not drawn) reads 37% (active); that for `COc1cccc(NS(=O)(=O)c2ccc3[nH]cc(C(=O)NCCCOC(C)C)c(=O)c3c2)c1`, 19.8% (active).

Turning to `O=C1C(=O)N(CCN2CCOCC2)C(c2cccc(Cl)c2)/C1=C(/O)c1ccc2c(c1)OCO2` (stereo not drawn), the inhibition was 42.7% (active). The result for `C=CCn1c(=NC(=O)c2cccs2)sc2cc(NC(C)=O)ccc21` reads 12.5% (active). `Cc1cc(C)cc(NC(=O)C2CCCN(S(=O)(=O)c3ccc4[nH]c(=O)ccc4c3)C2)c1` (stereo not drawn): the inhibition is 34.2% (active). The result for `O=C(NCc1ccc(Cl)cc1)c1cc2c(nc3sccn32)s1` reads 30.7% (active).

For `CCCCNC(=O)CSc1nc2n[nH]c(C)c2c(=N)n1-c1cccc(Cl)c1C`, the inhibition was 63.2% (active). The result for `O=C(O)CCCCCNc1ncnc2ccc(Br)cc12` reads 30.4% (active). The result for `O=C(Nc1c(Br)cc2c(c1Br)Cc1cc([N+](=O)[O-])ccc1-2)C(Cl)Cl` reads 79.2% (active). In the case of `Cc1ccc(-c2cc(C(=O)NCc3cn(C)nc3C)c3cc(Br)ccc3n2)cc1`, the inhibition was 25.8% (active).

For the compound `COc1ccc(CC(=O)Nc2ccc(-c3nnc(-c4ccccc4)o3)cc2)cc1`, the inhibition was 24.6% (active). In the case of `CCCOc1ccc(C2C(C(=O)c3ccc(C)o3)=C(O)C(=O)N2CCCn2ccnc2)cc1` (stereo not drawn), the inhibition is 65.3% (active). The result for `O=C(Nc1cccc(S(=O)(=O)Nc2ccc(Cl)cc2)c1)c1ccc2c(c1)OCCO2` reads 34.2% (active); that for `CC1(C)Cc2ccccc2-c2[nH]c(=S)[nH]c(=O)c21`, 7.23%; that for `Cc1cc2c(cc1C)N1C(=O)c3cc4ccccc4cc3NC(=O)C1C(=O)N2` (stereo not drawn), 17% (active).
